# The full list was thinned out, with the strongest signals kept by preference.
# B1: DC-ASPGR (Homo sapiens), CLC10_HUMAN (protein)
# chain: LDQNSKFQRDLVTLRTDFSNFTSNTVAEIQALTSQGSSLEETIASLKAEVEGFKQERQAVHSEMLLRVQQLVQDLKKLTCQVATLNNNASTEGTCCPVNWVEHQDSCYWFSHSGMSWAEAEKYCQLKNAHLVVINSREEQNFVQKYLGSAYTWMGLSDPEGAWKWVDGTDYATGFQNWKPGQPDDWQGHGLGGGEDCAHFHPDGRWNDDVCQRPYHWVCEAGLGQTSQESHVEPKSCDKTHTCPPCPAPELLGGPSVFLFPPKPKDTLMISRTPEVTCVVVDVSHEDPEVKFNWYVDGVEVHNAKTKPREEQFNSTYRVVSVLTVLHQDWLNGKEYKCKVSNKGLPSSIEKTISKAKGQPREPQVYTLPPSQEEMTKNQVSLTCLVKGFYPSDIAVEWESNGQPENNYKTTPPVLDSDGSFFLYSRLTVDKSRWQEGNVFSCSVMHEALHNHYTQK
# B2: Adiponectin (Rattus norvegicus), Q8K3R4 (protein)
# chain: MLLLQALLFLLILPSHEGITATEGPGALVPPPKETCAGWMAGIPGYPGHNGIPGRDGRDGTPGEKGEKGDAGVLGPKGDPGDAGMTGAEGPRGFPGTPGRKGEPGEAAYMYHSAFSVGLETRVTVPNVPIRFTKIFYNQQNHYDGSTGKFHCNIPGLYYFSYHITVYMKDVKVSLFKKDKAVLFTYDQYQEKNVDQASGSMLLHLEVGDQVWLQVYGEGDNNGLYADNVNDSTFTGFLLYHDTN
# B3: HHL-2 (Homo sapiens), P07307 (protein)
# chain: MAKDFQDIQQLSSEENDHPFHQGEGPGTRRLNPRRGNPFLKGPPPAQPLAQRLCSMVCFSLLALSFNILLLVVICVTGSQSEGHRGAQLQAELRSLKEAFSNFSSSTLTEVQAISTHGGSVGDKITSLGAKLEKQQQDLKADHDALLFHLKHFPVDLRFVACQMELLHSNGSQRTCCPVNWVEHQGSCYWFSHSGKAWAEAEKYCQLENAHLVVINSWEEQKFIVQHTNPFNTWIGLTDSDGSWKWVDGTDYRHNYKNWAVTQPDNWHGHELGGSEDCVEVQPDGRWNDDFCLQVYRWVCEKRRNATGEVA
# Legend:
# Assay in all cases: glycan array binding signal (z-score within array); higher = stronger binding
# Conditions in all cases: glycan notation: IUPAC condensed, linker removed
# [1] = target: Neu5Ac9Ac(a2-3)Gal(b1-4)GlcNAc
# Outline: (§1)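 From the Consortium for Functional Glycomics database, 3228 arrays were curated, keeping only those whose protein sequence was available. Binding is given as a within-array Z-score averaged across arrays sharing a protein sequence and across linkers. Negative Z-scores can be read as non-binding.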
# [2] = target: Fuc(a1-2)Gal(b1-3)GlcNAc(b1-2)Man(a1-3)[Fuc(a1-2)Gal(b1-3)GlcNAc(b1-2)Man(a1-6)]Man(b1-4)GlcNAc(b1-4)GlcNAc
# Outline: as §1
# [3] = target: Fuc(a1-2)Gal(b1-3)[Fuc(a1-4)]GlcNAc(b1-2)Man(a1-3)[Fuc(a1-2)Gal(b1-3)[Fuc(a1-4)]GlcNAc(b1-2)Man(a1-6)]Man(b1-4)GlcNAc(b1-4)GlcNAc
# Outline: as §1
# [4] = target: Fuc(a1-2)[Gal(a1-4)]Gal(b1-4)GlcNAc
# Outline: as §1
# Gal(a1-3)Gal(b1-4)Glc = target: Gal(a1-3)Gal(b1-4)Glc
# Outline: as §1
# Gal(a1-4)Gal(b1-4)GlcNAc = target: Gal(a1-4)Gal(b1-4)GlcNAc
# Outline: as §1
# Gal(b1-3)GalNAc = target: Gal(b1-3)GalNAc
# Outline: as §1
# [5] = target: Gal(b1-4)GlcNAc(a1-6)Gal(b1-4)GlcNAc
# Outline: as §1
# [6] = target: Gal(b1-4)GlcNAc(b1-3)Gal(b1-4)GlcNAc(b1-3)Gal(b1-4)GlcNAc
# Outline: as §1
# [7] = target: Gal(b1-4)GlcNAc(b1-3)[Gal(b1-4)GlcNAc(b1-6)]Gal(b1-4)GlcNAc
# Outline: as §1
# Gal3S(b1-3)GlcNAc = target: Gal3S(b1-3)GlcNAc
# Outline: as §1
# [8] = target: Gal3S(b1-3)[Fuc(a1-4)]GlcNAc
# Outline: as §1
# Gal3S4S(b1-4)GlcNAc = target: Gal3S4S(b1-4)GlcNAc
# Outline: as §1
# Gal6S(b1-4)GlcNAc = target: Gal6S(b1-4)GlcNAc
# Outline: as §1
# Gal6S(b1-4)GlcNAc6S = target: Gal6S(b1-4)GlcNAc6S
# Outline: as §1
# GalNAc(a1-3)Gal = target: GalNAc(a1-3)Gal
# Outline: as §1
# [9] = target: GalNAc(b1-4)GlcNAc(b1-2)Man(a1-3)[GalNAc(b1-4)GlcNAc(b1-2)Man(a1-6)]Man(b1-4)GlcNAc(b1-4)GlcNAc
# Outline: as §1
# GlcA(b1-3)GlcNAc = target: GlcA(b1-3)GlcNAc
# Outline: as §1
# GlcA(b1-6)Gal = target: GlcA(b1-6)Gal
# Outline: as §1
# [10] = target: GlcNAc(b1-4)GlcNAc(b1-4)GlcNAc
# Outline: as §1
# [11] = target: Man(a1-3)[Man(a1-6)]Man(a1-6)[Man(a1-3)]Man(b1-4)GlcNAc(b1-4)GlcNAc
# Outline: as §1
# Man(b1-4)GlcNAc = target: Man(b1-4)GlcNAc
# Outline: as §1
# Neu5Ac(a2-3)Gal = target: Neu5Ac(a2-3)Gal
# Outline: as §1
# [12] = target: Neu5Ac(a2-3)Gal(b1-4)[Fuc(a1-3)]GlcNAc
# Outline: as §1
# [13] = target: Neu5Ac(a2-6)Gal(b1-4)GlcNAc(b1-2)Man(a1-3)Man(b1-4)GlcNAc(b1-4)GlcNAc
# Outline: as §1
# [14] = target: Neu5Ac(a2-6)Gal(b1-4)GlcNAc(b1-2)Man(a1-6)[GlcNAc(b1-2)Man(a1-3)]Man(b1-4)GlcNAc(b1-4)GlcNAc
# Outline: as §1
# [15] = target: Neu5Ac(a2-8)Neu5Ac(a2-3)[GalNAc(b1-4)]Gal(b1-4)Glc
# Outline: as §1
# [16] = target: Neu5Ac(a2-8)Neu5Ac(a2-8)Neu5Ac(a2-8)Neu5Ac(a2-3)[GalNAc(b1-4)]Gal(b1-4)Glc
# Outline: as §1
# [17] = target: Neu5Gc(a2-3)Gal(b1-4)GlcNAc
# Outline: as §1
# [18] = target: Fuc(a1-2)Gal(b1-4)[Fuc(a1-3)]GlcNAc(b1-2)Man(a1-3)[Fuc(a1-2)Gal(b1-4)[Fuc(a1-3)]GlcNAc(b1-2)Man(a1-6)]Man(b1-4)GlcNAc(b1-4)GlcNAc
# Outline: as §1
# [19] = target: Fuc(a1-2)[GalNAc(a1-3)]Gal(b1-4)GlcNAc
# Outline: as §1
# [20] = target: Fuc(a1-3)[Gal(b1-4)]GlcNAc(b1-4)Gal(b1-4)[Fuc(a1-3)]GlcNAc
# Outline: as §1
# [21] = target: Fuc(a1-3)[Gal3S(b1-4)]Glc6S
# Outline: as §1
# [22] = target: Fuc(a1-3)[GalNAc(b1-4)]GlcNAc
# Outline: as §1
# [23] = target: Fuc(a1-3)[Neu5Ac(a2-3)]Gal(b1-4)GlcNAc(b1-3)GalNAc
# Outline: as §1
# [24] = target: Gal(b1-3)GalNAc(a1-3)[Fuc(a1-2)]Gal(b1-4)GlcNAc
# Outline: as §1
# [25] = target: Gal(b1-3)[Fuc(a1-4)]GlcNAc(b1-2)Man(a1-3)[Gal(b1-3)[Fuc(a1-4)]GlcNAc(b1-2)Man(a1-6)]Man(b1-4)GlcNAc(b1-4)GlcNAc
# Outline: as §1
# Gal(b1-4)Glc6S = target: Gal(b1-4)Glc6S
# Outline: as §1
# [26] = target: Gal(b1-4)GlcNAc(b1-3)Gal(b1-3)GlcNAc
# Outline: as §1
# [27] = target: Gal(b1-4)GlcNAc(b1-3)Gal(b1-4)GlcNAc
# Outline: as §1
# [28] = target: Gal(b1-4)GlcNAc(b1-3)[GlcNAc(b1-6)]Gal(b1-4)GlcNAc
# Outline: as §1
# [29] = target: GlcNAc(b1-2)Man(a1-3)[GlcNAc(b1-2)Man(a1-6)]Man(b1-4)GlcNAc(b1-4)GlcNAc
# Outline: as §1
# GlcNAc(b1-6)GalNAc = target: GlcNAc(b1-6)GalNAc
# Outline: as §1
# Man(a1-2)Man(a1-3)Man = target: Man(a1-2)Man(a1-3)Man
# Outline: as §1
# [30] = target: Neu5Ac(a2-3)Gal(b1-4)GlcNAc(b1-2)Man(a1-3)[GlcNAc(b1-2)Man(b1-4)GlcNAc(b1-2)Man(a1-6)]Man(b1-4)GlcNAc(b1-4)GlcNAc
# Outline: as §1
# [31] = target: Neu5Ac(a2-3)Gal(b1-4)GlcNAc(b1-3)Gal(b1-3)GlcNAc
# Outline: as §1
# [32] = target: Neu5Ac(a2-3)Gal(b1-4)GlcNAc6S
# Outline: as §1
# [33] = target: Neu5Ac(a2-3)Gal(b1-4)[Fuc(a1-3)]GlcNAc6S
# Outline: as §1
# [34] = target: Neu5Ac(a2-3)[Neu5Ac(a2-6)]GalNAc
# Outline: as §1
# [35] = target: Neu5Ac(a2-6)Gal(b1-4)GlcNAc(b1-2)Man(a1-3)[Gal(b1-4)GlcNAc(b1-2)Man(a1-6)]Man(b1-4)GlcNAc(b1-4)GlcNAc
# Outline: as §1
# [36] = target: Neu5Ac(a2-6)Gal(b1-4)GlcNAc(b1-3)Gal(b1-4)GlcNAc
# Outline: as §1
# [37] = target: Neu5Ac(a2-6)Gal(b1-4)GlcNAc6S
# Outline: as §1
# [38] = target: Neu5Ac(a2-8)Neu5Ac(a2-8)Neu5Ac(a2-3)Gal(b1-4)Glc
# Outline: as §1
binder,measurement,setting,value
B1,glycan array binding signal (z-score),[1],-0.099
B2,glycan array binding signal (z-score),[2],4.69
same,glycan array binding signal (z-score),[3],2.87
same,glycan array binding signal (z-score),[4],-0.75
same,glycan array binding signal (z-score),Gal(a1-3)Gal(b1-4)Glc,2.17
same,glycan array binding signal (z-score),Gal(a1-4)Gal(b1-4)GlcNAc,-0.311
same,glycan array binding signal (z-score),Gal(b1-3)GalNAc,-0.573
same,glycan array binding signal (z-score),[5],-0.335
same,glycan array binding signal (z-score),[6],3.09
same,glycan array binding signal (z-score),[7],0.332
same,glycan array binding signal (z-score),Gal3S(b1-3)GlcNAc,-0.814
same,glycan array binding signal (z-score),[8],1.13
same,glycan array binding signal (z-score),Gal3S4S(b1-4)GlcNAc,0.706
same,glycan array binding signal (z-score),Gal6S(b1-4)GlcNAc,1.04
same,glycan array binding signal (z-score),Gal6S(b1-4)GlcNAc6S,-0.915
same,glycan array binding signal (z-score),GalNAc(a1-3)Gal,2.96
same,glycan array binding signal (z-score),[9],4.32
same,glycan array binding signal (z-score),GlcA(b1-3)GlcNAc,-0.577
same,glycan array binding signal (z-score),GlcA(b1-6)Gal,-0.389
same,glycan array binding signal (z-score),[10],4.87
same,glycan array binding signal (z-score),[11],-0.767
same,glycan array binding signal (z-score),Man(b1-4)GlcNAc,0.155
same,glycan array binding signal (z-score),Neu5Ac(a2-3)Gal,0.212
same,glycan array binding signal (z-score),[12],0.007
same,glycan array binding signal (z-score),[13],0.717
same,glycan array binding signal (z-score),[14],-0.838
same,glycan array binding signal (z-score),[15],0.022
same,glycan array binding signal (z-score),[16],0.861
same,glycan array binding signal (z-score),[17],-0.295
B3,glycan array binding signal (z-score),[2],-0.497
same,glycan array binding signal (z-score),[18],2.08
same,glycan array binding signal (z-score),[19],-0.68
same,glycan array binding signal (z-score),[20],-0.334
same,glycan array binding signal (z-score),[21],-0.68
same,glycan array binding signal (z-score),[22],-0.451
same,glycan array binding signal (z-score),[23],6.72
same,glycan array binding signal (z-score),[24],-0.536
same,glycan array binding signal (z-score),[25],0.043
same,glycan array binding signal (z-score),Gal(b1-4)Glc6S,-0.52
same,glycan array binding signal (z-score),[26],-0.728
same,glycan array binding signal (z-score),[27],-0.474
same,glycan array binding signal (z-score),[28],-0.539
same,glycan array binding signal (z-score),Gal6S(b1-4)GlcNAc6S,3.54
same,glycan array binding signal (z-score),[9],3.17
same,glycan array binding signal (z-score),GlcA(b1-3)GlcNAc,-0.012
same,glycan array binding signal (z-score),[29],-0.677
same,glycan array binding signal (z-score),[10],2.8
same,glycan array binding signal (z-score),GlcNAc(b1-6)GalNAc,-0.738
same,glycan array binding signal (z-score),Man(a1-2)Man(a1-3)Man,-0.028
same,glycan array binding signal (z-score),[30],2.39
same,glycan array binding signal (z-score),[31],3.56
same,glycan array binding signal (z-score),[32],-0.075
same,glycan array binding signal (z-score),[33],0.012
same,glycan array binding signal (z-score),[34],-0.847
same,glycan array binding signal (z-score),[35],0.34
same,glycan array binding signal (z-score),[36],-0.539
same,glycan array binding signal (z-score),[37],2.18
same,glycan array binding signal (z-score),[38],3.59
same,glycan array binding signal (z-score),[16],0.721
